Results on seven compounds are retold here after PubChem BioAssay (Tox21).

Unmarked numbers belong to inactive results. Inconclusive results are not listed. Activity calls are given as the source filed them. Unless noted, the call rests on the fitted dose curve; in most records, active means well fitted curve in the direction sought with a large enough effect in the repeat runs; inconclusive means weak or mixed curves; inactive means no such curve, though single readings can be large; an effect the other way counts as inactive or inconclusive.

The nature of assay [1]: qHTS assay to test for compound auto fluorescence at 535 nm (green) in HEK293 cells (AID 720680). (In general: qHTS replaces the single test concentration by a dilution series.)
Assay [2] in a line: qHTS assay to test for compound auto fluorescence at 460 nm (blue) in HEK293 cell free culture (AID 720681). In a few lines:
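Test compounds were pinned into cell-free culture medium (DMEM with 10% FBS) and fluorescence was read directly at Ex/Em 405/460 nm. Signals were expressed as fluorescence equivalents of triamterene, with DMSO vehicle as control.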

A short description of assay [3]: qHTS assay to test for compound auto fluorescence at 535 nm (green) in HEK293 cell free culture (AID 720682). In a few lines:
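Read-out: 485/535 nm fluorescence intensity, calibrated against fluorescein. Medium only (DMEM + 10% FBS, no cells); test compound or DMSO vehicle added by pintool before plate reading.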

The nature of assay [4]: qHTS assay to test for compound auto fluorescence at 590 nm (red) in HEK293 cell free culture (AID 720683). A digest of the protocol:
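Tox21 10K library compounds were pinned into cell-free DMEM with 10% FBS and fluorescence was read at excitation 540 nm. Activity is expressed as Rose Bengal sodium equivalency.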

Assay [5] in a line: qHTS assay to test for compound auto fluorescence at 590 nm (red) in HepG2 cell free culture (AID 720684). In a few lines:
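Measured in medium alone (MEM containing 10% FBS) following pintool addition of compound; emission at 590 nm with 540 nm excitation, referenced to Rose Bengal sodium.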

Assay [6] in a line: qHTS assay to test for compound auto fluorescence at 460 nm (blue) in HepG2 cell free culture (AID 720685). In a few lines: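 Compound (23 nL) or DMSO pinned into cell-free MEM with 10% FBS; blue fluorescence read at 405/460 nm excitation/emission, expressed as auto-fluorescence equivalency to triamterene.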
Assay [7] in a line: qHTS assay to test for compound auto fluorescence at 535 nm (green) in HepG2 cell free culture (AID 720686).
Assay [8] can be described thus: qHTS assay to test for compound auto fluorescence at 460 nm (blue) in HepG2 cells (AID 720687). In a few lines:
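Cells (2,000/well in MEM with 10% FBS) attached overnight at 37 C, then were exposed to compound or DMSO for 1 hr at 37 C, 5% CO2. Fluorescence read at Ex/Em 405/460 nm, expressed as triamterene-equivalent signal.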

The target of assay [9] is Glucocorticoid receptor (Homo sapiens) (UniProt P04150). Put plainly: qHTS assay to identify small molecule agonists of the glucocorticoid receptor (GR) signaling pathway (AID 720691; active means well fitted activation curve with a large enough effect in the signal ratio in the repeat runs, not every such curve was filed as active; the % refers to the signal ratio). A digest of the protocol:
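GR-bla HeLa cells carrying a GRE-driven beta-lactamase reporter, exposed to compounds for 18 h at 37 C. Reporter activation read as fluorescence after 2 h with LiveBLAzer B/G FRET substrate at room temperature.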

Assay [10] shares this target. Put plainly: qHTS assay to identify small molecule antagonists of the glucocorticoid receptor (GR) signaling pathway (AID 720692; active means well fitted inhibition curve with a large enough effect in the signal ratio in the repeat runs, not every such curve was filed as active; the % refers to the signal ratio). A digest of the protocol:
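GR-bla HeLa cells carrying a GRE-driven beta-lactamase reporter received compound after 4 h plating, then dexamethasone (5 nM final). After 18 h at 37C, the FRET substrate was loaded for 2 h at room temperature and fluorescence read.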

Assay [11] is described as follows: qHTS assay to identify small molecule antagonists of the glucocorticoid receptor (GR) signaling pathway - cell viability counter screen (AID 720693). Further: nearly all actives have a fitted effect of over 55% in size.
Assay [12] can be described thus: qHTS assay for identifying genotoxic compounds that show differential cytotoxicity against isogenic chicken DT40 cell lines with known DNA damage response pathways - wild type cell line (AID 743012). Further: nearly all actives have a fitted effect of over 60% in size. Further: potency means the concentration at half of the fitted maximal effect. In a few lines: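 Wild-type DT40 cells (300/well) exposed to compounds for 40 hours at 37 C/5% CO2. Viability read by CellTiter-Glo luminescence after 30 min at room temperature.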

A short description of assay [13]: qHTS assay for identifying genotoxic compounds that show differential cytotoxicity against isogenic chicken DT40 cell lines with known DNA damage response pathways - Rev3 mutant cell line (AID 743014). Further: nearly all actives have a fitted effect of over 55% in size. Further: potency means the concentration at half of the fitted maximal effect.
Assay [14] in a line: qHTS assay for identifying genotoxic compounds that show differential cytotoxicity against isogenic chicken DT40 cell lines with known DNA damage response pathways - Rad54/Ku70 mutant cell line (AID 743015). Further: nearly all actives have a fitted effect of over 60% in size. Further: potency means the concentration at half of the fitted maximal effect.
Assay [15] can be described thus: qHTS assay to identify small molecule antagonists of the androgen receptor (AR) signaling pathway - cell viability counter screen (AID 743033; further: nearly all actives have a fitted effect of over 45% in size).
Assay [16] addresses Androgen receptor (Homo sapiens) (UniProt P10275). Briefly: qHTS assay to identify small molecule agonists of the androgen receptor (AR) signaling pathway using the MDA cell line (AID 743040; further: nearly all actives have a fitted effect of over 20% in size). In a few lines:
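Luminescence from ONE-Glo, read after 30 min at room temperature, reflects MMTV-driven luciferase in MDA-kb2 cells (AR- and GR-responsive). Treatment lasted 16 h at 37C, 0% CO2.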

Assay [17] in a line: qHTS assay to identify small molecule antagonists of the androgen receptor (AR) signaling pathway using the MDA cell line - cell viability counter screen (AID 743041; further: nearly all actives have a fitted effect of over 45% in size). A digest of the protocol:
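Viability counter screen run alongside the AR antagonist reporter: cells seeded 5 h before compound, R1881 added, 16 h incubation at 37C without CO2, fluorescent CellTiter-Fluor signal quantified.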

Assay [18] in a line: qHTS assay to identify small molecule antagonists of the thyroid receptor (TR) signaling pathway - cell viability counter screen (AID 743064). Further: nearly all actives have a fitted effect of over 50% in size. In a few lines:
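GH3.TRE-Luc rat pituitary cells carrying a TRE-luciferase reporter were treated with compound plus 1 nM T3 (final) for 23.5 h at 37 °C. Viability was then read in the same wells by CellTiter-Fluor fluorescence after a further 30 min.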

The target in assay [19] is Androgen receptor (Homo sapiens) (UniProt P10275). Put plainly: qHTS assay to identify small molecule antagonists of the androgen receptor (AR) signaling pathway using the MDA cell line (AID 743042; further: nearly all actives have a fitted effect of over 55% in size). In a few lines:
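MDA-kb2 cells (human breast carcinoma, stably carrying an MMTV-luciferase reporter responsive to AR and GR) were plated at 3,000 cells/well and preincubated 5 hr at 37C, then given compound plus R1881 agonist for 16 h. ONE-Glo luminescence was read.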
On the % scale 0 is the no-effect control and ±100 the full control effect.

Sequence of Glucocorticoid receptor (Homo sapiens) (P04150 whole entry, looked up): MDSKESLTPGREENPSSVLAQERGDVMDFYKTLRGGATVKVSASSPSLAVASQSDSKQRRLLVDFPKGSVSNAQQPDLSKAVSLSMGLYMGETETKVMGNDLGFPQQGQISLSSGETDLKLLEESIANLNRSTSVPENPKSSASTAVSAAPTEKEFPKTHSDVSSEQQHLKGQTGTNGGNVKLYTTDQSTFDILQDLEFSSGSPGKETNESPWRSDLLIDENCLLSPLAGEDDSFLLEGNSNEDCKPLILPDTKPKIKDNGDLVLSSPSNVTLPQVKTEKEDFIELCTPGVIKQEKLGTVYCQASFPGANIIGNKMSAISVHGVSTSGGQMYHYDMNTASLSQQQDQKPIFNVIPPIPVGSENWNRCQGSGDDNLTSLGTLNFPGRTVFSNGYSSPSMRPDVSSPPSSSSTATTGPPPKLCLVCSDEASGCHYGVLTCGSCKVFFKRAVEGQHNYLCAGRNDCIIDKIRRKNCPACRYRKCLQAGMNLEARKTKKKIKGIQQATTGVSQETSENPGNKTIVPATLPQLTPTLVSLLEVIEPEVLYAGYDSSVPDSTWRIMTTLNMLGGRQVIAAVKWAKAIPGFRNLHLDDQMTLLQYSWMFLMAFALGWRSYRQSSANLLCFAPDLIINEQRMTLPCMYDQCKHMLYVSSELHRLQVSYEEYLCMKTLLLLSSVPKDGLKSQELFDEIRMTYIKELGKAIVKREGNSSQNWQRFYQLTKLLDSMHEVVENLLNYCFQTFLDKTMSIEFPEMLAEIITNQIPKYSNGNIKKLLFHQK
Sequence of Androgen receptor (Homo sapiens) (P10275 whole entry, looked up): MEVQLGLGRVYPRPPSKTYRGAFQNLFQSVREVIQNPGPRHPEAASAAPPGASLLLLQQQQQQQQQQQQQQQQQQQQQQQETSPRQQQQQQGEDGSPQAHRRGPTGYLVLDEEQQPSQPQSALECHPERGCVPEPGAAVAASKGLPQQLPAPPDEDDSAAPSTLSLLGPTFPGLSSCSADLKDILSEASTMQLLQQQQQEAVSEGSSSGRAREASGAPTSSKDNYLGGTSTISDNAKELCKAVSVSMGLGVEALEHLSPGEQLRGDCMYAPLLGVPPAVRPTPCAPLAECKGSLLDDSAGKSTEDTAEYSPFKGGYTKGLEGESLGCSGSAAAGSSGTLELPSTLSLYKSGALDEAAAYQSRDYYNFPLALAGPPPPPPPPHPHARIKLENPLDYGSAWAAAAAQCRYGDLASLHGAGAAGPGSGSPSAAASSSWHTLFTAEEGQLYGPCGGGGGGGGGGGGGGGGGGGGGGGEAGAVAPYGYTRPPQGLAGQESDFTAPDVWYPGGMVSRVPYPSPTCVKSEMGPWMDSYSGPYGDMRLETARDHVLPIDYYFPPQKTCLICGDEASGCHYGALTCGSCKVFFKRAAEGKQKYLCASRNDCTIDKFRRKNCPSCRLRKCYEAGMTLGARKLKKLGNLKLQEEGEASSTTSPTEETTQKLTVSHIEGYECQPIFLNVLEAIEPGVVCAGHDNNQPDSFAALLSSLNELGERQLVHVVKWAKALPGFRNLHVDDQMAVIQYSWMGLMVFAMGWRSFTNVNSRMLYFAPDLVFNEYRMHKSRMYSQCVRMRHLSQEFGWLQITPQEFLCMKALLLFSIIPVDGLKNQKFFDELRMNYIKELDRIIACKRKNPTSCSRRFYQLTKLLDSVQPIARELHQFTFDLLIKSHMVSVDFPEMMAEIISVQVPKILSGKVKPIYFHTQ

With `CCc1cccc(N(C)C(N)=Nc2cccc3ccccc23)c1`, the call in assay [1], in [3], in [4], in [5] and in assay [7] was inactive. The Potency result in assay [2], in assay [6], in [8], in assay [9], in assay [10] and in [11] was “inactive” each time. The Potency result in assay [15] and in assay [16] was “inactive” each time. Moreover, the figures for the Potency in [12], in [13] and in assay [14] were 5.96 µM (active), 11.9 µM (active) and 11.9 µM (active), respectively.

As for `CCC(=O)OC/C=C/c1ccccc1`, the compound was called inactive in assay [1], in assay [3], in assay [4], in assay [5] and in assay [7]. Moreover, the Potency entry in assay [2], in [6], in assay [8], in assay [9], in [10] and in assay [11] was “inactive” in each case. For the same compound, the Potency result in [12], in [13], in [14], in [15], in assay [17] and in [18] was “inactive” each time.

Turning to `CC(Cl)C(Cl)Cl` (stereo not drawn), the compound was classed as inactive in assay [1], in [3], in [4], in assay [5] and in [7]. The Potency result in assay [2], in assay [6], in assay [8], in assay [9], in [10] and in assay [11] was “inactive” throughout. The Potency result in [12], in assay [13], in assay [14], in assay [15], in assay [17] and in assay [18] was “inactive” in each case.

With `CCCOC(=O)c1ccc(C(=O)OCCC)nc1`, the result in assay [1], in [3], in assay [4], in assay [5] and in assay [7] was inactive. Besides, the Potency entry in assay [2], in [6], in assay [8], in [9], in assay [10] and in [11] was “inactive” each time. In addition, the Potency result in assay [12], in assay [13], in assay [14], in assay [15], in assay [16] and in assay [17] was “inactive” throughout. The Potency result in assay [19] was “inactive”.

For `COC(OC)(C(=O)c1ccccc1)c1ccccc1`, the call in assay [1], in assay [3], in assay [4], in [5] and in assay [7] was inactive. The Potency result in assay [2], in assay [6], in assay [8], in assay [9], in [10] and in assay [11] was “inactive” throughout. Further, the Potency entry in assay [15], in assay [17] and in [18] was “inactive” throughout. The Potency in assay [12] is 54.4 µM (active); in [13], 15.3 µM (active); in assay [14], 48.5 µM (active).

In the case of `CC1CN(c2cc3c(cc2F)c(=O)c(C(=O)O)cn3-c2ccc(F)cc2F)CCN1` (stereo not drawn), the compound was classed as inactive in assay [1], in [3], in [4], in assay [5] and in assay [7]. Besides, the Potency result in [2], in assay [6], in assay [8], in assay [9], in assay [10] and in assay [11] was “inactive” each time. The Potency entry in [12], in assay [13], in assay [14], in [15], in assay [17] and in assay [18] was “inactive” each time.

Take `O=C(CCCN1CCC(O)(c2ccc(Br)cc2)CC1)c1ccc(F)cc1`: in assay [1], the fluorescence, % of fluorescein is -0.0174% [at 18.6 µM]. Also, the fluorescence, % of fluorescent control in assay [2] is 0.0856% [at 18.6 µM]; in assay [4] it was 0.118% [at 18.6 µM]; in assay [6] it was 0.0015% [at 18.6 µM]; in assay [8], 0.0362% [at 18.6 µM]. Moreover, in [3], the activity change was 0.0165% [at 18.6 µM]. The fluorescence, % of Rose Bengal in [5] was -0.294% [at 18.6 µM]. In assay [7], the fluorescence, % of fluorescein control was -0.0224% [at 18.6 µM]. Further, the Potency entry in [9], in assay [10], in [11], in assay [15] and in [17] was “inactive” in each case. Moreover, the Potency in assay [12] was 5.07 µM (active); in [13], 2.85 µM (active); in assay [14] it was 4.52 µM (active).
